Source: the supplement of paper PMC6555819

These sequences were tested on RARa:RXR (NR concentration 270 nM, RXRa partner concentration 90 nM) (assay: PBM binding z-score (relative to random genomic background probes); higher = stronger binding; sequences stand for … in GC…GCGATTGACAGCGTAGAATGAAGG).
How it was run: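 For binding z-scores, the reference was random background probes on custom Agilent 4×180K protein-binding microarrays. These arrays were incubated 1 h with ligand-free nuclear receptor dimers in PBS pH 7.4, 2% milk, 0.02% Triton X-100, 1 mM DTT, 0.2 mg/mL BSA and 0.4 mg/ml salmon testes DNA. Fluorescence was scanned after antibody detection of each partner (one per run) and regression-normalized.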

| Sequence | PBM binding z-score |
| --- | --- |
| TCTCGGAGGACAGGAAGGTCAGAGCTTTCCAGAG | 1.42 |
| ACTATTAGTTGACTTACGGCAACCGATACGACGC | 0.256 |
| CCGGACAGGTGAAAGGTAACTCAGTCTGGTACGC | 1.91 |
| ATCGAAAGGTCGAAGTGAGTATAGAGAAAGGGAA | 2.76 |
| ATATGTAGGTTATCGGCTCATTCAGTTTGCGCAT | 0.31 |
| CCTTCTGGGCCACGAAAGGTCATTGATTCAGTGA | 5.44 |
| CAAACTAGGTCAAGCTCAAAGTCGGTTTGTGCCA | 2.52 |
| TTACCAAGGTGAAAGGTAGTTGATGCACGCCTTG | 1.41 |
| CCAACTGGGCCACGAAAGGTCATTGATTCAGTGA | 5.31 |
| AGAATGAGGTTATACGTAGATCAGGCAAGAAAGT | 1.51 |
| CAAACCAGGTCAAGGTCAAAGTCGGTTTGTGCCA | 6.02 |
| TCATATAGGTAAACAGGTGAAAGTCCGTAAGTTA | 1.3 |
| CGAACGAGAGCATGAGTTGATAGCAAATGCCGAT | -0.442 |
| ACTTACGGGTCAACGAGGTTATGGCACGCGTATA | 5.52 |
| ATCGACAGGTCGACGAGGTGAGTATACACCGTTT | 1.54 |
| CAAACTAGGTCACAGAGGTCAAAGTCCGTGCGTA | 7.51 |
| CCTACTGGGCCAAAGGTCAATGATTCCAATGCTC | 5.75 |
| GCTGCTAGGTCAAATGATGGTCAGCTAAAGCTCG | 3.18 |
| AGAATGAGTTTATACGTAGATCAGGGAAGAAAGT | -0.34 |
| TGAATGAGGGTATAAGATCAGGGAACGTTGCAAA | 0.234 |
| CCTCGGAGGACAACAGGAGGTCAGTGCTGCCAGA | 2.05 |
| TAGCCTAGGTCAGATCGGGCCAGTATGCGCTATA | 0.898 |
